Screens as filed in PubChem.
HT1080 IDH1KD tx: qHTS for induction of synthetic lethality in tumor cells producing 2HG: qHTS for the HT-1080-IDH1KD cell line; HT-1080 IDH1 knockdown viability, ATP luminescence, 48 h; Potency, µM (titrated, usually from 46.1 µM), inactives show top-dose activity, negative = toxicity, most hits filed as cytotoxic; 360,000 tested, 2% active;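 note: potency is the fitted concentration of half-maximal effect; 0% = DMSO wells and -100% = cell-free medium wells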
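% activity derives from luminescence (CellTiter-Glo), normalised to DMSO and no-cell wells. HT-1080-IDH1KD cells, 750/well, had 48 h compound exposure at 37 °C.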
HT1080NT lethal: qHTS for induction of synthetic lethality in tumor cells producing 2HG: qHTS for the HT-1080-NT fibrosarcoma cell line. HT-1080-NT fibrosarcoma viability, CellTiter-Glo ATP luminescence, 48 h. Potency, µM (doses to about 46.1 µM), for inactives: at the highest dose activity, negative = less viability, most hits filed as cytotoxic. 360,000 tested, 1.6% active. AID 686970, 2013;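 note: NT is the 2HG producing partner of a matched IDH1 knockdown line; potency is the fitted concentration of half-maximal effect; 0% = DMSO-treated cells and -100% = media-only wells without cells; nearly all actives have a fitted effect of over 55% in size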
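Toxicity toward the 2HG-producing NT line was scored as %Activity, normalised to DMSO and no-cell wells, from CellTiter-Glo luminescence after 48 hours' treatment.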
IL-1B inflam inh: qHTS for Inhibitors of Inflammasome Signaling: IL-1-beta AlphaLISA Primary Screen | THP-1 LPS/ATP IL-1B secretion, AlphaLISA, 16 h; hits give low values | activity change, % at 57.5 µM | 360,000 tested, 4.7% active; in the data active = activity change below about -50%; inconclusive = mostly about -30% to -49%
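Secreted IL-1B measured by AlphaLISA bead assay after 16 h compound exposure of THP-1 cells; compounds (final up to 57.5 uM) added 1 h before LPS (250 ng/mL) and ATP (1.25 mM) stimulation; lower signal means less secretion.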
ALOX12 inh: Primary qHTS assay for inhibitors of human arachidonate 12S-lipoxygenase (ALOX12): Round 2 | Polyunsaturated fatty acid lipoxygenase ALOX12 (Homo sapiens), P18054 | purified 12hLO, xylenol orange hydroperoxide absorbance | Potency, µM (series often up to 108 µM), for inactives: at the top dose activity change, negative = inhibition, actives largely listed as inhibitors | 580,000 tested, 1.1% active; note: potency is the fitted concentration of half-maximal effect
Target sequence (P18054 whole entry, looked up): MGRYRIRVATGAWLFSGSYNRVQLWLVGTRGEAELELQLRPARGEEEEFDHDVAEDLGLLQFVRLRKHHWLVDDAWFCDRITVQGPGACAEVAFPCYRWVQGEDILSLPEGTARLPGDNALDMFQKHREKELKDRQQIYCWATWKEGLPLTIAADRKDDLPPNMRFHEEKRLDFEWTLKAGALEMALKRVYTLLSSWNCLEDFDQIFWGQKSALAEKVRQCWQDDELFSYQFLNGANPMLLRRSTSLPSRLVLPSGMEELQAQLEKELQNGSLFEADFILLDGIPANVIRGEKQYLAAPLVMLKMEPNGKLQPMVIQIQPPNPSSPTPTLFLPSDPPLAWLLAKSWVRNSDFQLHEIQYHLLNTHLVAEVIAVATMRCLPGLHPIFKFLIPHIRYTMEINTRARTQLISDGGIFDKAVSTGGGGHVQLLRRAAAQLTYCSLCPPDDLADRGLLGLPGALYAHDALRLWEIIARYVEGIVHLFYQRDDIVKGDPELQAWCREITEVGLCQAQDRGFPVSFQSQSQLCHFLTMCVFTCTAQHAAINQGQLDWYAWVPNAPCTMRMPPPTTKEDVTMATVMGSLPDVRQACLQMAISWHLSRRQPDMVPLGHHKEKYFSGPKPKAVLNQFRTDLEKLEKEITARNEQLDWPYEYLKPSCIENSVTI
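Hydroperoxide product was detected by ferrous iron/xylenol orange as the 573 to 405 nm absorbance ratio. Arachidonic acid at 40 uM (final) was turned over for 30 min at room temperature by 150 nM human 12hLO, pH 7.0 Hepes buffer, after 15 min compound preincubation.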
DT40 TDP1 CPT: qHTS for Inhibitors of human tyrosyl-DNA phosphodiesterase 1 (TDP1): qHTS in cells in presence of CPT; chicken DT40 Tdp1-/-;hTDP1 cells + 20 nM CPT, ATP luminescence, 48 h; Potency, µM (series often up to 46.2 µM), for inactives: at the highest dose activity change, negative = growth inhibition, actives largely listed as inhibitors; 420,000 tested, 12% active; note: potency is the fitted concentration of half-maximal effect; nearly all actives have a fitted effect of over 55% in size
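Cell growth measured by CellTiter-Glo luminescence after a minimum 48 h, 37 C compound exposure with 20 nM CPT in Tdp1-knockout DT40 cells stably expressing hTDP1, seeded 400/well; qHTS titration format.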
TDP1 cell noCPT: qHTS for Inhibitors of human tyrosyl-DNA phosphodiesterase 1 (TDP1): qHTS in cells in absence of CPT. DT40 Tdp1-/- hTDP1 cells, no CPT, ATP luminescence, 48 h. Potency, µM (titrated, usually from 46.2 µM), without a hit: at the highest dose activity change, negative = growth inhibition, most hits filed as inhibitors. 420,000 tested, 15% active; note: potency is the fitted concentration of half-maximal effect; nearly all actives have a fitted effect of over 55% in size
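Compound effects on proliferation are scored in DT40 Tdp1-/-;hTDP1 cells in the absence of CPT. ATP levels (CellTiter-Glo luminescence) are recorded after a ≥48 hr, 37 °C incubation.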
Starred values were filed as active, the others as inactive; [ ] = another dose, or the depositor's remark. Only a selection was taken, and hits are over-represented in it overall. Unless noted, calls come from the whole dose curve; as a rule, active = well fitted curve in the direction sought with a large enough effect; inconclusive = small, poorly fitted or top-dose-only effect, or another doubt; inactive = no such curve, though single readings can be large; an effect the other way counts as inactive or inconclusive. Unless noted, % is set by controls: 0 for no effect and ±100 for the full control effect.

Results for N#Cc1ccccc1OCC(=O)Nc1ccc(-c2nc3ccccc3o2)cc1 ?
ALOX12 inh: 3%

Results for C/C(=N\NC(=O)c1ccccc1-n1cccc1)c1ccccn1 ?
HT1080 IDH1KD tx: inconclusive; HT1080NT lethal: inconclusive; IL-1B inflam inh: 112; ALOX12 inh: 2%; DT40 TDP1 CPT: 2.1µM*; TDP1 cell noCPT: 1.8µM*

How did COCCNC(=O)[C@H]1C[C@H](Oc2cccnc2)CN1S(=O)(=O)c1ccccc1 do in these assays?
ALOX12 inh: -7%

What do the screens show for `O=[N+]([O-])c1ccc(O)c(/C=N/NC2=NS(=O)(=O)c3ccccc32)c1`?
HT1080 IDH1KD tx: 18%; HT1080NT lethal: -7%; IL-1B inflam inh: -11; ALOX12 inh: -7%; DT40 TDP1 CPT: 4.1µM*; TDP1 cell noCPT: 0.52µM*

How did CCOC(=O)CNC(=S)n1ncnc1N do in these assays?
HT1080 IDH1KD tx: 11%; HT1080NT lethal: 13%; IL-1B inflam inh: -13; ALOX12 inh: -12%; DT40 TDP1 CPT: 16µM*; TDP1 cell noCPT: inconclusive

Results for C#CCOCCOCCOCCNc1nc(N2CCN(C(=O)CCCCCCCCCCNC(=O)[C@H](CCCCN)n3cc(CCCC(=O)O)nn3)CC2)nc(N2CCN(C(=O)CCCCCCCCCCNC(=O)[C@@H]([C@H](C)O)n3cc(C)nn3)CC2)n1 ?
HT1080 IDH1KD tx: 3%; HT1080NT lethal: 2%; IL-1B inflam inh: 0; DT40 TDP1 CPT: -10%; TDP1 cell noCPT: -1%

How did O=C(NCCO)c1cc2c([nH]c3ccccc32)c(-c2ccc(F)cc2)n1 do in these assays?
HT1080 IDH1KD tx: -12%; HT1080NT lethal: -17%; IL-1B inflam inh: -93*; ALOX12 inh: 0%; DT40 TDP1 CPT: inconclusive; TDP1 cell noCPT: 16µM*

Results for O=C(CCS(=O)(=O)c1ccc(F)cc1)Nc1nc(-c2ccccn2)cs1 ?
HT1080 IDH1KD tx: 0%; HT1080NT lethal: -27%; IL-1B inflam inh: inconclusive; ALOX12 inh: 13%; DT40 TDP1 CPT: 8.2µM*; TDP1 cell noCPT: 7.3µM*

How did Cc1ccc(C(=O)Cn2c(C(=O)/C=C/c3ccccc3)nc3ccccc32)cc1 do in these assays?
HT1080 IDH1KD tx: inconclusive; HT1080NT lethal: inconclusive; IL-1B inflam inh: inconclusive; ALOX12 inh: -6%; DT40 TDP1 CPT: 16µM*; TDP1 cell noCPT: 16µM*

What do the screens show for `CC(=O)Nc1ccc(S(=O)(=O)NCc2cccnc2)cc1`?
HT1080 IDH1KD tx: 28%; HT1080NT lethal: 22%; IL-1B inflam inh: 24; ALOX12 inh: -11%; DT40 TDP1 CPT: 3.3µM*; TDP1 cell noCPT: inconclusive

What do the screens show for `O=C(NCCCn1ccnc1)C1c2ccccc2Oc2ccccc21`?
HT1080 IDH1KD tx: 21%; HT1080NT lethal: 9%; IL-1B inflam inh: -20; ALOX12 inh: 0%; DT40 TDP1 CPT: 2%; TDP1 cell noCPT: -1%

Results for CCOc1ccc(C(=O)C(C)n2cnc3c2c(=O)n(C)c(=O)n3C)cc1 (stereo unspecified) ?
ALOX12 inh: -10%

Results for Cc1ccc(-c2cc(C(=O)OC(C)C(=O)NC(=O)NC3CCCC3)c3ccccc3n2)o1 (stereo unspecified) ?
ALOX12 inh: 4µM*

How did CCCSc1ccc([C@@H]2[C@H]3C(=O)N(CC)C(=O)[C@H]3[C@]3(C(=O)OC)CCCCN23)cc1OC do in these assays?
HT1080 IDH1KD tx: 1%; HT1080NT lethal: 2%; IL-1B inflam inh: -6; ALOX12 inh: inconclusive; DT40 TDP1 CPT: inconclusive; TDP1 cell noCPT: inconclusive

Results for CCOC(=O)c1[nH]c2c(c1CCC1CCCCC1)C(=O)CC(c1ccccc1)C2 (stereo unspecified) ?
ALOX12 inh: -12%

How did O=C1N/C(=N/N=C/c2ccccc2O)SC1Cc1ccc(F)cc1 (stereo unspecified) do in these assays?
HT1080 IDH1KD tx: 23µM*; HT1080NT lethal: inconclusive; IL-1B inflam inh: 132; ALOX12 inh: 29%; DT40 TDP1 CPT: 0.18µM*; TDP1 cell noCPT: 0.029µM*

Results for COc1cccc2c3c(c(C)nc12)CCN3c1ccccc1 ?
HT1080 IDH1KD tx: inconclusive; HT1080NT lethal: inconclusive; IL-1B inflam inh: -93*; ALOX12 inh: -10%; DT40 TDP1 CPT: inconclusive; TDP1 cell noCPT: 15µM*

How did Cc1ccc(-n2nc3n(c2=O)CCN(C(=O)C2CC2)C3)cc1 do in these assays?
ALOX12 inh: -5%[176 µM]

How did Cc1ccccc1OCCCCn1cnc2ccccc21 do in these assays?
HT1080 IDH1KD tx: inconclusive; HT1080NT lethal: -8%; IL-1B inflam inh: -19; ALOX12 inh: -15%; DT40 TDP1 CPT: 12µM*; TDP1 cell noCPT: 13µM*

Results for CC(C)C(NC(=O)COc1ccccc1)C(=O)O (stereo unspecified) ?
HT1080 IDH1KD tx: -4%; HT1080NT lethal: 3%[9.24 µM]; IL-1B inflam inh: 0; ALOX12 inh: -21%; DT40 TDP1 CPT: 0%; TDP1 cell noCPT: -16%

What do the screens show for `COc1ccc(C(=O)NNC(=O)C(NC(=O)c2cc(OC)cc(OC)c2)C(C)C)cc1` (stereo unspecified)?
HT1080 IDH1KD tx: 16%; HT1080NT lethal: 10%; IL-1B inflam inh: -22; ALOX12 inh: 0%; DT40 TDP1 CPT: 19%; TDP1 cell noCPT: 20%

Results for COc1ccc(-c2c(C#N)c(N)nc3sc(C(=O)c4ccccc4)c(N)c23)cc1 ?
HT1080 IDH1KD tx: 14%; HT1080NT lethal: 1%; IL-1B inflam inh: -7; ALOX12 inh: 13%; DT40 TDP1 CPT: inconclusive; TDP1 cell noCPT: 23µM*

Results for N#Cc1nc(Cl)c(Cl)c(NN)c1Cl ?
HT1080 IDH1KD tx: -13%; HT1080NT lethal: -20%; IL-1B inflam inh: -54*; ALOX12 inh: 9%; DT40 TDP1 CPT: -1%; TDP1 cell noCPT: -15%

Results for CC(=O)c1cccc(NC(=O)c2c(F)c(F)c(F)c(F)c2F)c1 ?
HT1080 IDH1KD tx: -8%; HT1080NT lethal: -2%; IL-1B inflam inh: -29; ALOX12 inh: 4%; DT40 TDP1 CPT: inconclusive; TDP1 cell noCPT: 29µM*

How did O=C(CCC(=O)N1CCN(c2ccccc2F)CC1)c1ccc(F)cc1 do in these assays?
HT1080 IDH1KD tx: 3%; HT1080NT lethal: 2%; IL-1B inflam inh: -6; ALOX12 inh: -18%; DT40 TDP1 CPT: 1%; TDP1 cell noCPT: inconclusive

Results for O=C(Cn1ncc2c3ccccc3n(Cc3ccccc3F)c2c1=O)NCCN1CCOCC1 ?
HT1080 IDH1KD tx: 8%; HT1080NT lethal: 7%; IL-1B inflam inh: 1; ALOX12 inh: 5%; DT40 TDP1 CPT: inconclusive; TDP1 cell noCPT: inconclusive
